{
  "source": "PubChem BioAssay (NCATS)",
  "key": {"[1]": {"target": "Aldehyde dehydrogenase, mitochondrial (Homo sapiens) (UniProt P05091)", "assay": "qHTS for Inhibitors of the Aldehyde Dehydrogenase Family (ALDH2) Primary screen (AID 2061308); also: nearly all actives have a fitted effect of over 55% in size", "conditions": "ALDH2 enzyme inhibition qHTS, 1536-well; series mostly up to 56 µM"}, "[2]": {"target": "Retinaldehyde dehydrogenase 3 (Homo sapiens) (UniProt P47895)", "assay": "qHTS for Inhibitors of the Aldehyde Dehydrogenase Family (ALDH1A3) Primary screen (AID 2061315)", "conditions": "ALDH inhibition qHTS; series mostly up to 56 µM"}},
  "note": "Inconclusive results are not listed. Entries that show only a call come without a potency. Calls of active or inactive are those of the source. Calls follow the shape of the dose curve; as a rule, active = well fitted curve in the direction sought with a large enough effect; inconclusive = small, poorly fitted or top-dose-only effect, or another doubt; inactive = no such curve, though single readings can be large; an effect the other way counts as inactive or inconclusive.",
  "data": [
    {"smiles": "O=C(c1ccc2c(c1)ncn2-c1ccccc1)N1CCCCC1", "values": [
      {"measurement": "Potency", "setting": "[1]", "value": "inactive"},
      {"measurement": "Potency", "setting": "[2]", "value": "inactive"}
    ]},
    {"smiles": "N#Cc1nc(Nc2ccc(Br)cc2)nc(NC2CCCC2)n1", "values": [
      {"measurement": "Potency", "setting": "[1]", "value": "inactive"},
      {"measurement": "Potency", "setting": "[2]", "value": "inactive"}
    ]},
    {"smiles": "Cc1cc2c(s1)c1cnn(Cc3cccc(Cl)c3F)c(=O)c1n2C", "values": [
      {"measurement": "Potency", "setting": "[1]", "value": "inactive"},
      {"measurement": "Potency", "setting": "[2]", "value": "inactive"}
    ]},
    {"smiles": "CC(C)c1ccccc1-c1ncc(F)c(NCC2CCN(c3cnccn3)C2)n1", "note": "(stereo not given)", "values": [
      {"measurement": "Potency", "setting": "[1]", "value": "inactive"},
      {"measurement": "Potency", "setting": "[2]", "value": "inactive"}
    ]},
    {"smiles": "O=S(=O)(c1c(F)cccc1F)C1CCN(S(=O)(=O)c2ccc3c(c2)OCCO3)CC1", "values": [
      {"measurement": "Potency", "setting": "[1]", "value": "inactive"},
      {"measurement": "Potency", "setting": "[2]", "value": "inactive"}
    ]},
    {"smiles": "O=C(CSc1ccccc1)Nc1nnc(COc2ccc(Cl)cc2)s1", "values": [
      {"measurement": "Potency", "setting": "[1]", "value": "inactive"},
      {"measurement": "Potency", "setting": "[2]", "value": "inactive"}
    ]},
    {"smiles": "COc1cc2ncnc(N(C)Cc3cccs3)c2cc1-c1ccc2c(c1)OCO2", "values": [
      {"measurement": "Potency", "setting": "[1]", "value": "inactive"},
      {"measurement": "Potency", "setting": "[2]", "value": "inactive"}
    ]},
    {"smiles": "O=S(=O)(c1ccc2c(c1)OCCO2)N1CCN(S(=O)(=O)c2ccccc2F)CC1", "values": [
      {"measurement": "Potency", "setting": "[1]", "value": "inactive"},
      {"measurement": "Potency", "setting": "[2]", "value": "inactive"}
    ]},
    {"smiles": "O=S1(=O)N=C(Oc2ccc(C(F)(F)F)cc2)c2ccccc21", "values": [
      {"measurement": "Potency", "setting": "[1]", "value": "inactive"},
      {"measurement": "Potency", "setting": "[2]", "value": "inactive"}
    ]},
    {"smiles": "C/C(=C\\c1ccc2c(c1)OCCO2)C1Nc2cccc3cccc(c23)N1", "values": [
      {"measurement": "Potency", "setting": "[1]", "value": "inactive"},
      {"measurement": "Potency", "setting": "[2]", "value": "inactive"}
    ]},
    {"smiles": "Nc1ccc(NC(=O)Nc2nnc(-c3ccncc3)s2)cc1C(F)(F)F", "values": [
      {"measurement": "Potency", "setting": "[1]", "value": "inactive"},
      {"measurement": "Potency", "setting": "[2]", "value": "inactive"}
    ]},
    {"smiles": "COc1ccc(C2c3c(nc(Cc4ccccc4)[nH]c3=O)Oc3ccc4ccccc4c32)cc1OC", "note": "(stereo not given)", "values": [
      {"measurement": "Potency", "setting": "[1]", "value": "inactive"},
      {"measurement": "Potency", "setting": "[2]", "value": "inactive"}
    ]},
    {"smiles": "Cc1ccc(NC(=O)CSc2nnc(-c3cccc([S+](=O)([O-])N4CCCC4)c3)n2-c2c(C)cccc2C)cc1", "values": [
      {"measurement": "Potency", "setting": "[1]", "value": "inactive"},
      {"measurement": "Potency", "setting": "[2]", "value": "inactive"}
    ]},
    {"smiles": "O=S(=O)(c1ccc2c(c1)OCCO2)N1CCN(S(=O)(=O)c2ccccn2)CC1", "values": [
      {"measurement": "Potency", "setting": "[1]", "value": "inactive"},
      {"measurement": "Potency", "setting": "[2]", "value": "inactive"}
    ]},
    {"smiles": "Cc1cc(-c2ccccc2)nc2c(C(=O)Nc3ccc4c(c3)CCC4)cnn12", "values": [
      {"measurement": "Potency", "setting": "[1]", "value": "inactive"},
      {"measurement": "Potency", "setting": "[2]", "value": "inactive"}
    ]}
  ]
}
